Source: PubChem BioAssay (Tox21)
Values without a mark were called inactive. Results filed as inconclusive are left out. Entries that show only a call come without a potency. The source made the active and inactive calls. Unless noted, calls come from the whole dose curve; as a rule, active = well fitted curve in the direction sought with a large enough effect in the repeat runs; inconclusive = weak or mixed curves; inactive = no such curve, though single readings can be large; an effect the other way counts as inactive or inconclusive.

Assays:
[1] = qHTS assay to identify small molecule agonists of the constitutive androstane receptor (CAR) signaling pathway - cell viability counter screen (AID 1224836); conditions: HepG2-CYP2B6-hCAR viability, CellTiter-Fluor, 23 h, PK11195 added to every well; series mostly up to 92.4 µM; note: nearly all actives have a fitted effect of over 45% in size
In short: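 Counter screen multiplexed with the CAR reporter readout: HepG2 cells co-transfected with hCAR and the CYP2B6-2.2kb construct receive a 15-concentration compound series and 0.75 uM PK11195 (final), then CellTiter-Fluor fluorescence is read after 23 h.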

[2] = qHTS assay to identify small molecule antagonists of the constitutive androstane receptor (CAR) signaling pathway - cell viability counter screen (AID 1224837); conditions: HepG2-CYP2B6-hCAR viability, CellTiter-Fluor, 23 h, co-treated with 50 nM CITCO; series mostly up to 92.4 µM; note: nearly all actives have a fitted effect of over 45% in size
In short: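 Viability was measured with CellTiter-Fluor in a HepG2 line carrying stably transfected hCAR and a CYP2B6-2.2kb construct. Cells were exposed for 23 hr at 37 C to 15 compound concentrations with 50 nM CITCO as agonist.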

[3] = molecular target: Nuclear receptor subfamily 1 group I member 3 (Homo sapiens) (UniProt Q14994); experiment: qHTS assay to identify small molecule antagonists of the constitutive androstane receptor (CAR) signaling pathway (AID 1224838); conditions: HepG2-CYP2B6-hCAR luciferase, CITCO-stimulated, 24 h; series mostly up to 92.4 µM;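 note: HepG2 cells stably expressing hCAR with CYP2B6 luciferase reporter stimulated by CITCO; nearly all actives have a fitted effect of over 40% in size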; note: potency is the fitted concentration of half-maximal effect
In short: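 Antagonist mode used CITCO at a final 50 nM to activate CAR in human hepatoma HepG2 cells carrying stable hCAR and a 2.2 kb CYP2B6 promoter-luciferase construct. Compounds were tested at 15 concentrations over 24 h, with luminescence as the end point.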

[4] = molecular target: Nuclear receptor subfamily 1 group I member 3 (Homo sapiens) (UniProt Q14994); experiment: qHTS assay to identify small molecule agonists of the constitutive androstane receptor (CAR) signaling pathway (AID 1224839); conditions: HepG2 hCAR CYP2B6-luciferase, agonist mode, 24 h; series mostly up to 92.4 µM; note: nearly all actives have a fitted effect of over 15% in size; note: potency is the fitted concentration of half-maximal effect
In short: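 A 15-concentration quantitative screen uses HepG2 cells co-transfected stably with human CAR and CYP2B6-2.2kb reporter. Treatment lasts 24 h with 0.75 uM PK11195 final present; ONE-Glo luminescence is the signal.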

[5] = qHTS assay to identify small molecule antagonists of the estrogen related receptor signaling pathway with the pleiotropic PPARgamma coactivator (PGC) from Tox21 10K library - cell viability counter screen (AID 1224840; active = well fitted cell-killing curve with a large enough effect in the repeat runs, not every such curve was filed as active; note: nearly all actives have a fitted effect of over 40% in size); conditions: PGC/ERR reporter cells viability, CellTiter-Fluor, 17.5 h; series mostly up to 92.4 µM
In short: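 Multiplexed viability counter screen in the PGC/ERR cell line: cells treated with DMSO-dissolved compounds for 17.5 hours at 37 C, then viability measured as CellTiter-Fluor fluorescence.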

[6] = qHTS assay to identify small molecule agonists of H2AX (AID 1224845; active = well fitted activation curve with a large enough effect in the signal ratio in the repeat runs, not every such curve was filed as active; the % refers to the signal ratio); conditions: CHO-K1 phospho-H2AX Ser139 HTRF, 3 h; series mostly up to 154 µM
In short: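 Phospho-H2AX Ser139 measured by HTRF (ex 320 nm; em 665 and 620 nm) after 24 hr antibody incubation. Compounds, 15 concentrations, 0.76% DMSO, were applied to CHO-K1 cells for 3hr at 37C before lysis.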

[7] = qHTS assay to identify small molecule agonists of H2AX - cell viability counter screen (AID 1224847; calls by dose curve; note: top concentration of the series differs between compounds; nearly all actives have a fitted effect of over 30% in size); conditions: CHO-K1 viability, CellTiter-Glo luminescence, 3 h; series mostly up to 154 µM
In short: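 We seed wild-type CHO-K1 cells overnight, treat them for 3 hr at 37C with compounds in 15-concentration series, and quantify remaining viability by CellTiter-Glo luminescence.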

[8] = qHTS RealTime-Glo MT Cell Viability Assay in HepG2 cells - 24 hour (AID 1224867); conditions: RealTime-Glo luminescence; series mostly up to 76.8 µM; note: nearly all actives have a fitted effect of over 50% in size
In short: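 Cells + NanoLuc/prosubstrate dispensed (600 cells/well) → 5 h at 37 C/5% CO2 → compounds in DMSO transferred → 40 h incubation at 37 C, luminescence read at 0, 8, 16, 24, 32, 40 h.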

[9] = qHTS RealTime-Glo MT Cell Viability Assay in HEK293 cells - 32 hour (AID 1224868); conditions: RealTime-Glo luminescence; series mostly up to 76.8 µM; note: top concentration of the series differs between compounds; nearly all actives have a fitted effect of over 50% in size
In short: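 Tox21 10K qHTS, HEK293, 600 cells/well, RealTime-Glo reagent co-dispensed with cells; 5 h preincubation, compound by pintool, 37 C, luminescence at 0–40 h.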

[10] = A CellTox Green Cytotoxicity Assay to monitor cytotoxicity in HEK293 cells - 0 hour (AID 1224869); conditions: CellTox Green fluorescence; series mostly up to 76.8 µM; note: nearly all actives have a fitted effect of over 50% in size; note: potency is the fitted concentration of half-maximal effect
In short: (§1)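 Cells (HEK293, 600/well) and dye reagent are dispensed together. After 5 h at 37 C, 23 nL compound is pinned in. Plates stay at 37 C for 40 h with fluorescence read at 0h, 8h, 16h, 24h, 32h and 40h.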

[11] = qHTS RealTime-Glo MT Cell Viability Assay in HepG2 cells - 40 hour (AID 1224870); conditions: RealTime-Glo luminescence; series mostly up to 76.8 µM; note: nearly all actives have a fitted effect of over 50% in size
In short: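 Real-time viability: cells seeded at 600 per well together with NanoLuc and cell-permeant prosubstrate, compounds added after 5 h incubation. Luminescence tracked at 0, 8, 16, 24, 32 and 40 h of exposure.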

[12] = A CellTox Green Cytotoxicity Assay to monitor cytotoxicity in HEK293 cells - 40 hour (AID 1224871); conditions: CellTox Green fluorescence; series mostly up to 76.8 µM; note: nearly all actives have a fitted effect of over 45% in size; note: potency is the fitted concentration of half-maximal effect
In short: as §1

[13] = qHTS assay to identify small molecule agonists of the hypoxia (HIF-1) signaling pathway - cell viability counter screen (AID 1224844; calls by dose curve; note: nearly all actives have a fitted effect of over 50% in size); conditions: HRE-bla ME-180 viability, CellTiter-Glo luminescence, 17 h; series mostly up to 76.8 µM
In short: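 Cytotoxicity was measured in parallel with the HRE-driven beta-lactamase readout: after 17 hrs of compound exposure at 37C, HRE-bla ME-180 cells received CellTiter-Glo and luminescence was recorded 30 min later.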

[14] = qHTS assay to identify small molecule agonists of the hypoxia (HIF-1) signaling pathway (AID 1224846; active = well fitted activation curve with a large enough effect in the signal ratio in the repeat runs, not every such curve was filed as active; the % refers to the signal ratio); conditions: HRE-bla ME-180 cells, beta-lactamase ratio, 17 h; series mostly up to 76.8 µM
In short: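 Compounds from the Tox21 10K library, dissolved in DMSO, are tested for induction of a hypoxia response element–controlled beta-lactamase reporter in ME-180 cells. Exposure lasts 17 hrs at 37C after a 5 hr settling period, followed by CCF4-AM FRET substrate.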

[15] = qHTS assay to identify small molecule antagonists of the estrogen related receptor signaling pathway with the pleiotropic PPARgamma coactivator (PGC) from Tox21 10K library (AID 1224841; call rule not given here); conditions: PGC/ERR reporter cell line, ONE-Glo luciferase, 18 h; series mostly up to 92.4 µM
In short: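 Steps: plate 2,000 PGC/ERR cells per well; incubate 6 h at 37 C with 5% CO2; transfer compounds from DMSO stocks by pin tool; incubate 18 h at 37 C; add One-Glo; measure luminescence 30 min later.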

[16] = molecular target: Thyrotropin receptor (Homo sapiens) (UniProt P16473); experiment: qHTS assay to identify small molecule agonists of the thyroid stimulating hormone receptor (TSHR) signaling pathway (AID 1224843; calls by dose curve; note: nearly all actives have a fitted effect of over 45% in size); conditions: TSHR-HEK293 cells, cAMP HTRF, agonist mode, 30 min; series mostly up to 92.4 µM
In short: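 A cell-based cAMP HTRF format was run in TSHR-transfected HEK293 cells, 800 per well. Treatment: 30 min, room temperature. Detection: 1 h with labelled cAMP and anti-cAMP cryptate. Concentration-response over 15 points, three replicates.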

[17] = qHTS assay to identify small molecule antagonists of the estrogen related receptor (ERR) signaling pathway from Tox21 library (AID 1224848); conditions: ERR reporter cell line, luciferase antagonist mode, 18 h; series mostly up to 92.4 µM; note: nearly all actives have a fitted effect of over 50% in size; note: potency is the fitted concentration of half-maximal effect
In short: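 ERR cell line, 2,000 cells/well. 6 h settle, then compound (DMSO) added; 18 h at 37 C; ONE-Glo luminescence after 30 min RT.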

[18] = qHTS assay to identify small molecule agonists of the estrogen related receptor (ERR) signaling pathway from Tox21 library (AID 1224849; calls by dose curve; note: nearly all actives have a fitted effect of over 15% in size); conditions: ERR reporter cell line, ONE-Glo luciferase, 18 h; at 92.4 µM (top of the series) unless noted
In short: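 Cells carrying the ERR reporter were plated and allowed to settle for 6 h, exposed to library compounds for 18 h at 37 C, then lysed with ONE-Glo and luminescence measured.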

[19] = qHTS assay to identify small molecule agonists of the estrogen related receptor signaling pathway with the pleiotropic PPARgamma coactivator (PGC) from Tox21 10K library (AID 1224842); conditions: PGC/ERR reporter cell line, luciferase ONE-Glo, 18 h; series mostly up to 92.4 µM; note: nearly all actives have a fitted effect of over 15% in size
In short: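 Luminescence from One-Glo (30 min, room temperature) measured after PGC/ERR cells had 18 h at 37 C with pinned compound (23 nL in DMSO). Cells had been seeded at 2,000 per well and pre-incubated 6 h.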

Chain of Nuclear receptor subfamily 1 group I member 3 (Homo sapiens) (Q14994 whole entry, looked up): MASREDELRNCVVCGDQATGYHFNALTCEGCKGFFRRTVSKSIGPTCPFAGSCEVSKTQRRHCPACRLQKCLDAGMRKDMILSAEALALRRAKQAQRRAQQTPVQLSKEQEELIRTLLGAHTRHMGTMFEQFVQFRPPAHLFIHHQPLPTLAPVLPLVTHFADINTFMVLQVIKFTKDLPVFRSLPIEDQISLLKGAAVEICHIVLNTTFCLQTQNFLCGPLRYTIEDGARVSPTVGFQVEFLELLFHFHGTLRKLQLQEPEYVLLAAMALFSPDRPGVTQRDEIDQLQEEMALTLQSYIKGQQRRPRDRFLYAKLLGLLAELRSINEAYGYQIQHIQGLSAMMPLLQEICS
Chain of Thyrotropin receptor (Homo sapiens) (P16473 whole entry, looked up): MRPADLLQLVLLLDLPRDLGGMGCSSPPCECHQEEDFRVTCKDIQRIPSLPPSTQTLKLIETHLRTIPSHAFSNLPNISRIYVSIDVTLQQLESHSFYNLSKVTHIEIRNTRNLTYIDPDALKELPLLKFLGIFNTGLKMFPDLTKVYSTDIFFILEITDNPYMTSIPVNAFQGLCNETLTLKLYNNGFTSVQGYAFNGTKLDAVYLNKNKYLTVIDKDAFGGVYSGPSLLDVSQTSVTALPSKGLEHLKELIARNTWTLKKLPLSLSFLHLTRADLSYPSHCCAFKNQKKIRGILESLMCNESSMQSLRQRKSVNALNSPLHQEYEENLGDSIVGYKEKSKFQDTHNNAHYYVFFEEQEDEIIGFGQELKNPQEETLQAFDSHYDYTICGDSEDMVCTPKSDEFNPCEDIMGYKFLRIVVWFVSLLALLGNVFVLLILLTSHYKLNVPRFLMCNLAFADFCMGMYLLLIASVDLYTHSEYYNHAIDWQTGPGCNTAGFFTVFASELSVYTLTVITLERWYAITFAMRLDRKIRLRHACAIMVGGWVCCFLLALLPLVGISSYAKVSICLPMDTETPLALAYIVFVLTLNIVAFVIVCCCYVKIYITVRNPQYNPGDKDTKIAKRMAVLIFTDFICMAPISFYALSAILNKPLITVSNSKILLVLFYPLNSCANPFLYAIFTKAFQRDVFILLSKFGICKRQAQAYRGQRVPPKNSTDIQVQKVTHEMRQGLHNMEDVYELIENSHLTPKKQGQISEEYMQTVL

SMILES	Potency [1]	Potency [2]	Potency [3]	Potency [4]	Potency [5]	Potency [6]	Potency [7]	outcome [8]	Potency [9]	Potency [10]	Potency [11]	Potency [12]	Potency [13]	outcome [14]	Potency [15]	Potency [16]	Potency [17]	activity change, positive = activation [18]	Potency [19]
C=CCCC	inactive	inactive	inactive	inactive	inactive	inactive	inactive	inactive	inactive	inactive	inactive	inactive	–	–	–	–	–	–	–
Nc1ccccc1Nc1ccccc1	inactive	–	inactive	54.6 µM (active)	–	–	–	–	–	inactive	inactive	inactive	inactive	inactive	–	–	–	–	–
O=C(OCCOCCOCCOC(=O)c1ccccc1)c1ccccc1	inactive	inactive	inactive	inactive	inactive	inactive	–	inactive	inactive	inactive	inactive	–	inactive	–	–	–	–	–	–
CC1(COc2ccc(CC3SC(=O)NC3=O)cc2)CCCCC1 (stereo unspecified)	inactive	inactive	inactive	–	inactive	inactive	inactive	inactive	inactive	inactive	–	inactive	–	inactive	inactive	inactive	inactive	7.77% [at 42.5 µM]	–
Cc1c(N=C=O)cccc1N=C=O	inactive	–	inactive	inactive	inactive	inactive	inactive	inactive	inactive	inactive	inactive	–	inactive	–	–	inactive	–	–	–
CCCCOC(=O)CC#N	inactive	inactive	inactive	inactive	inactive	inactive	inactive	–	inactive	inactive	inactive	inactive	inactive	inactive	–	–	–	–	–
CCc1ccc(C(=O)C(C)CN2CCCCC2)cc1 (stereo unspecified)	inactive	inactive	inactive	inactive	inactive	inactive	–	inactive	inactive	inactive	inactive	–	inactive	inactive	–	–	–	–	–
NC(=O)c1ccccc1C(N)=O	inactive	–	30.8 µM (active)	inactive	–	inactive	inactive	inactive	–	49.2 µM (active)	inactive	49.2 µM (active)	–	inactive	–	inactive	48.8 µM (active)	-52.8%	inactive
CCCCOc1ccc(N)cc1	inactive	inactive	inactive	–	–	–	inactive	inactive	inactive	inactive	–	inactive	inactive	inactive	inactive	inactive	inactive	3.06%	–
CCCc1ccc(OC)cc1	inactive	inactive	–	–	inactive	–	inactive	inactive	inactive	inactive	inactive	inactive	inactive	–	–	–	–	–	–
